These results are taken from PubChem BioAssay (Tox21).

Inconclusive results are not listed. The source holds several records for some structures; these can differ, active in one and inactive in another. Calls of active or inactive are those of the source. Calls come from the whole dose curve.
% is set by controls: 0 for no effect and ±100 for the full control effect; potency is the fitted concentration of half-maximal effect.

Sequence of Acetylcholinesterase (Homo sapiens) (P22303 whole entry, looked up): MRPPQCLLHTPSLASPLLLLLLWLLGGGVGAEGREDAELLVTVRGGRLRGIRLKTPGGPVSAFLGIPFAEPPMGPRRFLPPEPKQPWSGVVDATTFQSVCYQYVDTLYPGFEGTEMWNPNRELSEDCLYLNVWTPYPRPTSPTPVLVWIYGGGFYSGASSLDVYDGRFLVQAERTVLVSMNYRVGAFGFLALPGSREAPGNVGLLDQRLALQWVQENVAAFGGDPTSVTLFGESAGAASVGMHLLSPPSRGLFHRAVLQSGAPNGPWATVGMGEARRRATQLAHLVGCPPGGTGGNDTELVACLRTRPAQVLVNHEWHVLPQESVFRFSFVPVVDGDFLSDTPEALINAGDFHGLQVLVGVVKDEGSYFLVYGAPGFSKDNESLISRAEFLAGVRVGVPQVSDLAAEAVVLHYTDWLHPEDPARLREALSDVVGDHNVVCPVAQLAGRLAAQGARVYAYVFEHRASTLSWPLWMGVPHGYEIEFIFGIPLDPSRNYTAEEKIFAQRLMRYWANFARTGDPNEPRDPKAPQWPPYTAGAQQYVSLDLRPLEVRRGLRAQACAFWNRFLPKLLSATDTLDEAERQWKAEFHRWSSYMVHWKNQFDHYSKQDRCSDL

For the assay, the target named is Acetylcholinesterase (Homo sapiens) (UniProt P22303). Nature of the assay: Acetylcholinesterase (AChE) small molecule antagonists: colormetric cell-based qHTS assay (AID 1347395). Note: nearly all actives have a fitted effect of over 30% in size. As to conditions: SH-SY5Y cells AChE activity, colorimetric (Ellman); series mostly up to 115 µM; activity, negative = inhibition: at the top concentration. The method, boiled down:
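SH-SY5Y cells; cpd 30 min 37 C; + DTNB/acetylthiocholine, 90 min 37 C; colorimetric thiocholine read; qHTS.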
As to `CN(C)C=O`, the Potency entry was “inactive”. With `CC(=O)Oc1ccc(C(=C2CCCCC2)c2ccc(OC(C)=O)cc2)cc1`, the “activity, negative = inhibition” value was 3.3% [at 52.9 µM] (inactive).

Consider `[Cl][Bi]([Cl])([c]1ccccc1)([c]1ccccc1)[c]1ccccc1`, for which the “activity, negative = inhibition” value was 3.36% (inactive).

For `CCCCCCCC/C=C\CCCCCCCC(=O)NCc1ccc(O)c(OC)c1`, the “activity, negative = inhibition” value is 0.62% [at 52.9 µM] (inactive). `C=CC(C)(C)O`: the “activity, negative = inhibition” value is 1.93% (inactive). With `CC(=O)c1ccc2c(c1)N(CCCN(C)C)c1ccccc1S2`, the “activity, negative = inhibition” value is -8.76% [at 52.9 µM] (inactive). For `CCCCOC(=O)C(C)OC(=O)CCC` (centres undefined), the “activity, negative = inhibition” value was -0.841% (inactive).

`CCc1c(C(=O)O)c(=O)cnn1-c1ccc(Cl)cc1`: the “activity, negative = inhibition” value was -1.89% (inactive).

Regarding `CCNC(=O)/C=C/c1cccc(Br)c1`, the “activity, negative = inhibition” value is -2.2% [at 52.9 µM] (inactive).

`CC(=O)[O][Al][O]C(C)=O`: the “activity, negative = inhibition” value is 4.58% (inactive). Same read-out and setting: with `CCC(=O)O[C@@H]1C[C@H]2CC[C@]1(C)C2(C)C` the figure was 0.284% (inactive); with `C1COCO1`, 1.69% (inactive). With `S=c1nc[nH]c2nc[nH]c12`, the Potency entry was “inactive”. Take `CC12CCC(C1)C(C)(C)C2O` (centres undefined): the “activity, negative = inhibition” value was -0.0003% (inactive). Still for that read-out and setting: the value for `O=C(Nc1ccccc1)Nc1ccccc1` was 2.66% (inactive); that for `CCCc1c2oc(C(=O)O)cc(=O)c2cc2c(=O)cc(C(=O)O)n(CC)c12` was 3.56% [at 52.9 µM] (inactive).

For the compound `CC(C)Cn1cnc2c1c(=O)n(C)c(=O)n2C`, the “activity, negative = inhibition” value was 1.01% [at 52.9 µM] (inactive).

Consider `Cc1c(Nc2ncccc2C(=O)O)cccc1C(F)(F)F`, for which the “activity, negative = inhibition” value is 1.26% [at 52.9 µM] (inactive). With `CC1=C2[C@@H]([C@H](C)CC[C@H]2/C=C(\C)C(=O)O)[C@H](O)C1`, the “activity, negative = inhibition” value is 4.2% (inactive). Turning to `CCC(C)(C)c1ccc(CC(C)CN2C[C@@H](C)O[C@@H](C)C2)cc1` (some centres undefined), the “activity, negative = inhibition” value is 1.18% [at 52.9 µM] (inactive). On the same count and under the same terms, the value for `CC(CCO)CCc1ccccc1` (centres undefined) was 1.11% (inactive).

`CCOCC(=O)O`: the Potency was 36.4 µM (active) and inactive. For `ClC1=C(Cl)C1(Cl)Cl`, the “activity, negative = inhibition” value was -1.23% (inactive). The same measure, in the same setting: the value for `O=C(O)CP(=O)(O)O` was -13% [at 52.9 µM] (inactive).
